Sampled rows, rich in hits. Any-hit rate of the full collection: about 2.8%.
FEN1 inh = human FEN1 inhibition; P39748; Recombinant FEN1 flap cleavage, fluorescence, 15 min; Potency, µM (top dose mostly 114 µM), usual class: inhibitors; 0.35% of 390,000 active; AID 588795; also: nearly all actives have a fitted effect of over 65% in size
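FEN1 at 10 nM, compound pretreatment for 15 min (room temperature), 50 nM final substrate to initiate; endpoint reads at 0 and 15 min; DMSO-only plates used as vehicle background.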
POLI inh = blocks human DNA polymerase iota activity. Q9UNA4. Pol iota fluorescent replication assay, 10 min. Potency, µM (top dose mostly 115 µM), most hits filed as inhibitors. 1% of 390,000 active
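Pol iota at 10 nM preincubated 15 min with compounds at room temperature; reaction started with fluorescent substrate, 50 nM final. Fluorescence read kinetically at 0 and 10 min; buffer-only wells as negative control.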
POLK inh = DNA polymerase kappa (human) inhibition. Q9UBT6. purified Pol kappa, fluorescent DNA synthesis assay, 10 min. Potency, µM (titrated, usually from 107 µM), usual class: inhibitors. 0.53% of 400,000 active
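Activity was followed as the change in fluorescence between reads at 0 and 10 min after starting the reaction with 50 nM substrate. Beforehand, 10 nM polymerase had been preincubated with compound for 15 min at room temperature.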
POLH inh = DNA polymerase eta (human) inhibition; recombinant Pol eta, fluorescent DNA replication assay; Potency, µM (highest dose often 114 µM), most hits filed as inhibitors; AID 588591; 1.2% of 390,000 active; Q9Y253
Target sequence (Q9Y253 whole entry, looked up): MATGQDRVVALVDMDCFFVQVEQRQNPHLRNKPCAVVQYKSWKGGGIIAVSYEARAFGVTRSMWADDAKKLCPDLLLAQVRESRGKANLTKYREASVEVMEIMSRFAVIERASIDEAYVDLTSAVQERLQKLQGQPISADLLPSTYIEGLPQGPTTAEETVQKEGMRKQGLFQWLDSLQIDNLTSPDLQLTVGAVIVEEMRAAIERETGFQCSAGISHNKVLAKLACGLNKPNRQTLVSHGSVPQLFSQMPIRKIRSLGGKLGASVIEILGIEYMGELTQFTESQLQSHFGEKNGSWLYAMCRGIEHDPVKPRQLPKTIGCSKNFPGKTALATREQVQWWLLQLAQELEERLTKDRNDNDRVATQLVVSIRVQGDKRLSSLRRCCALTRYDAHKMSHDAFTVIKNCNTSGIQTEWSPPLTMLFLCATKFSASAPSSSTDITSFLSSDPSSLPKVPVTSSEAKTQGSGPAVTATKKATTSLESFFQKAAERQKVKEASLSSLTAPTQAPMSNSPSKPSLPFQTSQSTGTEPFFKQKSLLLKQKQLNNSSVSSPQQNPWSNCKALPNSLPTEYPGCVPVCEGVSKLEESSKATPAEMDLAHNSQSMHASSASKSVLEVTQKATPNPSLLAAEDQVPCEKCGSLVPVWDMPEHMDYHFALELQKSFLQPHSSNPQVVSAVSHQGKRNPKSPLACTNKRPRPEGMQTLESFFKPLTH
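Pol eta at 10 nM preincubated with compounds 15 min at room temperature; reaction started with fluorescent substrate (50 nM final) and read kinetically at 0 and 10 min.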
POLB inh = DNA polymerase beta (human) inhibition; P06746; Pol beta primer extension/strand displacement, fluorescence kinetic; Potency, µM (titrated, usually from 114 µM), hits mostly inhibitors; 1.3% of 340,000 active; AID 485314
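10 nM enzyme + cpd, 15 min RT; start with substrate 50 nM final; read 0 min and after 10 min RT. Corrected, normalized data; 4-parameter Hill curve fit.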
PI5P4Ka inh = PI5P4K alpha (human) kinase inhibition | AID 652105 | max response, % | 1.2% of 330,000 active | PI5P4Kalpha enzyme, ADP-Glo luminescence, 60 min; hits give low values | P48426; active = max response of -50% or lower; inconclusive = between -30% and -50%; inactive = -30% or higher; also: value at the top dose of about 77 µM
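Reactions run in 0.038 M HEPES pH 7.4, 0.28 mM EGTA, 0.1% CHAPS and 5% DMSO, with PI5P4Kalpha, substrate, compound and 5 microM ATP final, one hour at room temperature. Readout is ADP-Glo luminescence.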
A number is an active result; n = inactive; u = inconclusive; x = not tested or not shown; [ ] = dose if it differs, or a comment. Unless noted, calls follow the shape of the dose curve; as a rule, active = well fitted curve in the direction sought with a large enough effect; inconclusive = small, poorly fitted or top-dose-only effect, or another doubt; inactive = no such curve, though single readings can be large; an effect the other way counts as inactive or inconclusive.

SMILES	FEN1 inh	POLI inh	POLK inh	POLH inh	POLB inh	PI5P4Ka inh
O=C1C=CC(=O)C(C2=C3C(=O)N(CCc4ccccc4)CC(=O)N3CCC2)=C1	n	u	n	n	n	-71.7
COc1ccc2c(c1)oc(=O)c1cc(OC)ccc12	n	n	n	n	u	n
O=C1C=CC(=Nc2ccc(F)cc2)O1	n	n	n	n	x	n
Clc1ccc(-c2nnc3sc(Cc4cccs4)nn23)cc1	n	n	n	u	u	u
c1ccc(-c2nc3ccccc3c3nc4ccccc4n23)cc1	n	n	n	u	n	n
CC(C)=CCc1c(O)cc(O)c2c1OC(c1ccc(O)cc1)CC2=O (centres undefined)	n	n	n	n	x	-63
Cc1ccc(-n2nc3c(N4CCC(C(=O)NCCc5ccco5)CC4)nnc(C)c3c2C)cc1	n	u	n	n	n	n
O=C(CNS(=O)(=O)c1c(Cl)cccc1Cl)OCC(=O)c1ccc[nH]1	n	16µM	u	45µM	u	-51
O=[N+]([O-])c1nccn1CC(O)CO (centres undefined)	x	x	x	x	x	n
COc1ccccc1NC(=O)Nc1ccccc1N1CCOCC1	n	n	n	n	n	n
O=C1NC(=O)/C(=C/c2ccc3c(c2)OC(F)(F)O3)S1	x	x	n	x	x	x
C=C1C[C@@]23C[C@]1(O)CC[C@@H]2[C@]12C=C[C@@H](O)[C@](C)(C(=O)O1)[C@H]2[C@H]3C(=O)O	x	x	n[12 µM]	x	x	x
CCN(C(=O)C1CCN(c2ncnc3c2nc2n3CCCCC2)CC1)c1cccc(Cl)c1	n	n	n	n	n	x
Cc1ccc2cc3c(N)c(C(=O)Nc4c(C)[nH]c(=O)[nH]c4=O)sc3nc2c1	u	u	n	u	u	n
O=CNc1cc(-c2cccc(O)c2)cn2c(-c3ccc(F)cc3)cnc12	x	x	x	x	x	-72.3
c1ccc(-c2nnsc2-c2ccccc2)cc1	n	n	n	n	n	-59.8
COc1ccc(-c2nc3ccccc3s2)cc1NC(=O)c1cccc(F)c1	u	u	n	n	12.6µM	x
O=C1CC(=O)OC(c2ccc([N+](=O)[O-])cc2)O1	x	x	x	n	x	n
CCN(CC)CCC12CC(C)OC1=Nc1ccccc1NC2=O (centres undefined)	x	x	x	x	x	n
O=C(O)c1cc2cc(Cl)cc(Cl)c2oc1=O	n	u	u	u	79µM	u
Oc1ccc(/C=N/N(Cc2ccccc2)c2ccccc2)c(O)c1O	n	n	n	n	6.3µM	-76
O=C(CCCN1C(=O)S/C(=C/C=C/c2ccccc2)C1=O)Nc1ccc(C(=O)O)cc1	n	u	n	89µM	n	n
O=C(O)Cn1c2ccccc2c2n[nH]c(=S)nc21	n	u	n	n	n	-56
COC(=O)C1=C(O)/C(=C\c2ccc(CNC(=O)C(=O)Nc3ccc(C)c(C)c3)o2)N=C1C	n	u	n	22.4µM	u	u
CCN(C(=O)CSc1nc2ccccc2n1CC(=O)NCc1ccc(OC)cc1)c1ccccc1	n	u	n	n	n	x
SMILES	FEN1 inh	POLI inh	POLK inh	POLH inh	POLB inh	PI5P4Ka inh
Cc1ccc(Cl)cc1N1CCN(C(=O)CSc2ccsc2[N+](=O)[O-])CC1	n	u	n	22µM	20µM	u
CCn1c2ccccc2c2n[nH]c(=S)nc21	n	n	n	n	n	n
O=C1/C(=C\c2ccc(O)c(O)c2)SC(=S)N1Cc1ccccc1	u	22µM	n	n	u	u
S=c1[nH]nc(-c2ccccc2Cl)n1/N=C/C=C/c1ccco1	n	u	79µM	50µM	20µM	-60
CCOC1=CC2=C(C(=O)C(Cl)=CC2=O)[C@@H]2CN(S(=O)(=O)c3ccc(C)cc3)[C@@H](c3ccccc3)[C@H]12	x	x	x	x	x	-107
O=c1cc(-c2cccc(O)c2)oc2c(O)c(O)ccc12	x	x	2.8µM	x	x	x
COc1cc(/C=C/C(=O)O)cc(S(=O)(=O)Nc2ccc(S(=O)(=O)N3CCCCC3)cc2)c1OC	n	u	n	u	x	n
COC(=O)N/N=C/c1ccc(-c2cccc(Cl)c2)o1	n	n	n	n	n	n
Cc1nc(N=Nc2cc([N+](=O)[O-])ccc2Cl)c(COP(=O)(O)O)c(C=O)c1O	x	x	27µM	x	x	x
Cc1cnc(NC(=O)Cc2ccc(Br)cc2)s1	n	n	n	n	n	n
O=C(COc1ccc(C(=O)NCC2CCCO2)cc1)Nc1cccc(C(F)(F)F)c1 (centres undefined)	n	n	n	n	x	n
CCC1C(=O)C(C)(C)C(=O)OC1c1ccc([N+](=O)[O-])cc1 (centres undefined)	n	n	n	n	89.1µM	n
CCOc1cc(/C=C2/C(=O)NN(c3cccc(Cl)c3)C2=O)ccc1O	n	u	n	n	n	u
O=C(CN1CCN(c2ccccc2)CC1)NC(=O)NCc1ccco1	n	n	n	n	n	n
COc1ccccc1C(=O)NCC1(c2ccccc2)CCCC1	n	n	n	n	n	n
O=C(O)COc1ccccc1/C=N/Nc1ccc(S(=O)(=O)N2CCOCC2)cc1[N+](=O)[O-]	n	n	n	n	n	n
COc1ccc(CC(=O)OCC(=O)NCc2ccco2)cc1	n	u	n	n	x	n
COc1ccc2cc3c(N)nn(C(=O)c4ccc(OC)c(OC)c4)c3nc2c1	n	n	n	u	16µM	x
COc1cc(OC)cc(C(=O)N[C@H](C(=O)NC2CCCc3ccccc32)C(C)C)c1 (some centres undefined)	n	n	n	n	x	n
Cc1cc(C)cc(NC(=O)C(=O)NCC(c2cccnc2)N2CCN(c3ccccc3)CC2)c1 (centres undefined)	n	n	n	n	n	x
COc1cc(/C=C2\SC(=Nc3cccnc3)NC2=O)cc(OC)c1OC	n	n	n	u	n	-89
C[N+](C)(C)CCC(=O)c1cccc2ccccc12	x	n	n[19.4 µM]	n	u	x
COc1ccc(NC(=O)c2cnc[nH]2)cc1	n	n	n	n	n	x
CCC(C)n1c(NC(=O)c2ccccc2)c(C#N)c2nc3ccccc3nc21 (centres undefined)	u	3.2µM	u	50µM	40µM	n
Cc1cc(C(=O)COC(=O)c2ccc(O)cc2)c(C)n1CC1CCCO1 (centres undefined)	n	89µM	u	n	n	n
CC(=O)Nc1cccc(NC(=O)CSc2ncc(-c3ccccc3)[nH]2)c1	n	u	n	n	14µM	n

Compound activity (PubChem)
